Results as given in PubChem BioAssay AID652162 (Broad Institute, 2013).
Where “and” joins values, the source holds several entries; their conditions need not be identical. Equal values may be shown once. The whole screen tested about 350,000 compounds, of which about 840 (0.24%) were called active. Cut-off read from the data, not from the text of the source: active = inhibition above about 10%; inactive = the rest. For the sample, actives were picked, then their nearest neighbours and some compounds at random.

Target: Toxin B (Clostridioides difficile) (UniProt P18177)
Sequence (P18177 whole entry, looked up): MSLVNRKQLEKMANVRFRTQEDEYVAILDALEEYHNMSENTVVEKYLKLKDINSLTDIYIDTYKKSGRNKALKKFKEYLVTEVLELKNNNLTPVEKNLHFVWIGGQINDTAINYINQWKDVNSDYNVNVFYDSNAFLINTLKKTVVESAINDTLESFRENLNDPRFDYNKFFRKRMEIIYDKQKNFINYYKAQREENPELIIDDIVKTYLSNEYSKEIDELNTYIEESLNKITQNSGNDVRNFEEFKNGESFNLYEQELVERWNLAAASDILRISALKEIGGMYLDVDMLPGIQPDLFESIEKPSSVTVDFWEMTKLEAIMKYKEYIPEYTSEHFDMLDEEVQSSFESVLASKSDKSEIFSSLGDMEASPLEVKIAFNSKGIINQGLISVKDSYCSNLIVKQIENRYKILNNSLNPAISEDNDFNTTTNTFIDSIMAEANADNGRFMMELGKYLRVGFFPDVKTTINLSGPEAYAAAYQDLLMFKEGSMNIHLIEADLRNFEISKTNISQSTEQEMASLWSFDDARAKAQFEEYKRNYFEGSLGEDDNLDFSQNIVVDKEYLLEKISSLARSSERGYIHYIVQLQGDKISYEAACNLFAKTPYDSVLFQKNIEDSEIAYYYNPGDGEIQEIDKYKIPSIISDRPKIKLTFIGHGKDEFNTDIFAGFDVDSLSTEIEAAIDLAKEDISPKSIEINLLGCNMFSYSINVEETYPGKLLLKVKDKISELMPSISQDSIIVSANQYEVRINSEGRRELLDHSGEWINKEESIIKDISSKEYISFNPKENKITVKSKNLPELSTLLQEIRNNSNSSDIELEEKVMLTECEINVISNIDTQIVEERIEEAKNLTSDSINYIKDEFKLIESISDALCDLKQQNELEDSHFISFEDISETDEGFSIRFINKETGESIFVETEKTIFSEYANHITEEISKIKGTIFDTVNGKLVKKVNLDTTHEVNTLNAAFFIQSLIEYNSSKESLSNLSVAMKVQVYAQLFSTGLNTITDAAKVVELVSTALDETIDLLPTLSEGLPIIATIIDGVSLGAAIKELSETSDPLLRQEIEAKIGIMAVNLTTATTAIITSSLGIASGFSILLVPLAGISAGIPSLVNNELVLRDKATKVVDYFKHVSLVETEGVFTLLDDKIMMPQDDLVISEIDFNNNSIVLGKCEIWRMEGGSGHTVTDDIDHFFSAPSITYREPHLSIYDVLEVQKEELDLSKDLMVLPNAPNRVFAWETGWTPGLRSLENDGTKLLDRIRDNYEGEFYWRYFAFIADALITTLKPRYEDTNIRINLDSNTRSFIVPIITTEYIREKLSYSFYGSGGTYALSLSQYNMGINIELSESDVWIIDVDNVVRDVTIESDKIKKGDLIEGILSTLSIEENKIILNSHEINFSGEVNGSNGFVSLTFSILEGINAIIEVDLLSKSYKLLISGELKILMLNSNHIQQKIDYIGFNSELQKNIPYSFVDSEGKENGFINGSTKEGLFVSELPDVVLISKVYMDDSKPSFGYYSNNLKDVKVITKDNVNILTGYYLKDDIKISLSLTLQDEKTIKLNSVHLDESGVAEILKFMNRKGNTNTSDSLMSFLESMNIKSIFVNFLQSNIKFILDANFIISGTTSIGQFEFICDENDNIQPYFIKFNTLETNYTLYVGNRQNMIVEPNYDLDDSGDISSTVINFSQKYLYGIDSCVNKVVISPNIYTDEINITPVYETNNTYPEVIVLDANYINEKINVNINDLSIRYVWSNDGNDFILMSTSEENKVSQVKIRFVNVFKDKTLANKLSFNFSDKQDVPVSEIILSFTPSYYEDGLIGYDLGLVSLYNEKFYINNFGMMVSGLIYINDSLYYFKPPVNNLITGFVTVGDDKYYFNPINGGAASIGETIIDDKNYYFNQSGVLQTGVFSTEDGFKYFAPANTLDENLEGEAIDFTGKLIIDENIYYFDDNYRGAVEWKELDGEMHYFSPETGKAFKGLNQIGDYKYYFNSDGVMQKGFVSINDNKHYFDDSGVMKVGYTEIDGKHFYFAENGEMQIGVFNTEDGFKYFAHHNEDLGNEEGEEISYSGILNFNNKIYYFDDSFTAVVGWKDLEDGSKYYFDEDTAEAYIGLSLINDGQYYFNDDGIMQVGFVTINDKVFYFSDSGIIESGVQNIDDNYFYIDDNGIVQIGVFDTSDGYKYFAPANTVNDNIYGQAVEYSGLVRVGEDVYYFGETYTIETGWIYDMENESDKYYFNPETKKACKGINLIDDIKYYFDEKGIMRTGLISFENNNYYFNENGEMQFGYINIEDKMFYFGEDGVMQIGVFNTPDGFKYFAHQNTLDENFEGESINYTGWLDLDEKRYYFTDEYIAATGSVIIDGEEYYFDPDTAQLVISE
Assay: TcdB glycohydrolase inhibitors, primary screen, biochemical, single point, plate reader (AID 652162)
Details: TcdB glycohydrolase enzymatic assay, at 9.99 µM, hits give high values

Row | Structure (SMILES) | inhibition
1 | COC(=O)Cc1nnn2c1[C@H](C)[C@@H](OC)c1cc(Br)ccc1-2 | 0.213% (inactive)
2 | Cc1cc(C(=O)Nc2ccc3c(c2)C(=O)N(C)[C@H]2CC[C@H](CC(=O)NCC(F)(F)F)O[C@@H]2CO3)no1 | -0.366% (inactive)
3 | COc1ccc(C(C)NC(=O)C23CC4CC(CC(C4)C2)C3)cc1 (centres undefined) | 0.441% (inactive)
4 | C[C@@H]1CN([C@H](C)CO)C(=O)CCCn2cc(nn2)CO[C@@H]1CN(C)C(=O)Nc1ccc(-c2cccs2)cc1 | -8.3% (inactive)
5 | C[C@@H]1CN([C@H](C)CO)C(=O)c2cc(-c3ccc(C(=O)N(C)C)cc3)cnc2O[C@H]1CN(C)C(=O)C1CC1 | 1.01% (inactive)
6 | Cc1ccccc1-c1ccc(C2[C@@H]3CN(C(=O)C4CCCCC4)C[C@H]2N3)cc1 (some centres undefined) | -3.88% (inactive) and 0.934% (inactive)
7 | C[C@@H]1CN([C@H](C)CO)C(=O)c2cc(C#CC3(O)CCCC3)cnc2O[C@H]1CN(C)Cc1ccncc1 | 0.916% (inactive)
8 | COc1cccc(NC(=O)N[C@@H]2C=C[C@H](CC(=O)NCc3ccccn3)O[C@H]2CO)c1 | -0.684% (inactive)
9 | CC(C)CC#Cc1cnc2c(c1)C(=O)N([C@@H](C)CO)C[C@@H](C)[C@@H](CN(C)C(=O)c1cccnc1)O2 | -0.559% (inactive)
10 | O=C(C[C@@H]1C[C@@H]2c3cc(NC(=O)C4CCOCC4)ccc3O[C@@H]2[C@H](CO)O1)NCc1ccncc1 | 0.039% (inactive)
11 | CCCC#Cc1ccc([C@H]2[C@@H](CO)N3C(=O)CN(C(=O)c4ccncc4)C[C@H]23)cc1 | 0.225% (inactive)
12 | CC(C)NC(=O)Nc1ccc2c(c1)C(=O)N([C@H](C)CO)C[C@H](C)[C@@H](CN(C)C)OCCCC[C@H](C)O2 | 0.315% (inactive)
13 | Cc1cccn2c(CN(C)C3CCCc4ccccc43)c(C(=O)N3CCOCC3)nc12 (centres undefined) | 11% (active)
14 | CCCC#Cc1ccc([C@@H]2[C@@H](CO)N3C(=O)CN(C(=O)Nc4cccc(F)c4)C[C@H]23)cc1 | 0.796% (inactive)
15 | CNC(=O)C[C@@H]1CC[C@@H]2[C@H](COC[C@H](O)CN2Cc2ccc(C(F)(F)F)cc2)O1 | -1.26% (inactive)
16 | C[C@H](CO)N1C[C@H](C)[C@H](CN(C)Cc2ccc3c(c2)OCO3)Oc2c(NC(=O)NC3CCCCC3)cccc2C1=O | -1.25% (inactive)
17 | COC(=O)CN1C(C)=Nc2ccc(Br)cc2C1c1ccccc1 (centres undefined) | 55.6% (active)
18 | O=C(c1ccc(N2CCOCC2)c([N+](=O)[O-])c1)N1CCN(S(=O)(=O)c2cccs2)CC1 | 3.29% (inactive)
19 | O=C(C[C@H]1CC[C@@H]2[C@H](COC[C@@H](O)CN2CC2CC2)O1)NCC1CC1 | -1.35% (inactive)
20 | Cc1ccccc1-n1c(SCC(=O)Nc2cccc3ccccc23)nc(O)cc1=O | 1.39% (inactive)
21 | CN(C)c1ccc(C(=S)N2CCN(C(=S)Nc3ccc(Cl)cc3)CC2)cc1 | 17.4% (active)
22 | O=C(C[C@@H]1CC[C@H](NC(=O)Cc2ccccn2)[C@H](CO)O1)NCCc1ccncc1 | -1.24% (inactive)
23 | COc1ccc(S(=O)(=O)Nc2ccc3c(c2)C(=O)N([C@@H](C)CO)C[C@@H](C)[C@H](CN(C)S(=O)(=O)c2cccs2)O3)cc1 | 0.284% (inactive)

Row | Structure (SMILES) | inhibition
24 | O=C(CN1CCSCC1)N/N=C/c1ccc(Cl)cc1 | 1.98% (inactive)
25 | C[C@@H]1CN([C@@H](C)CO)S(=O)(=O)c2ccc(/C=C/c3ccccc3)cc2O[C@H]1CN(C)C(=O)Nc1cc(F)ccc1F | -0.621% (inactive)
26 | CC(Oc1ccc(Br)cc1)C(=O)NC1CCCCCC1 (centres undefined) | 2.69% (inactive)
27 | Cc1ccc(C)c(OCC(=O)NNC(=O)C2CCC2)c1 | 1.49% (inactive)
28 | O=C(Cc1ccccn1)N[C@H]1CC[C@H](CCn2cc(-c3ccc(F)cc3)nn2)O[C@H]1CO | -7.26% (inactive)
29 | O=C(Nc1cccc(Cl)c1)N[C@H]1CC[C@H](CCNC(=O)C2CCOCC2)O[C@H]1CO | 0.073% (inactive)
30 | C[C@@H]1CCCCO[C@@H](CN(C)C(=O)NC2CCCCC2)[C@@H](C)CN([C@H](C)CO)C(=O)c2cc(NC(=O)CCCCCC(=O)Nc3ccccc3N)ccc2O1 | 0.319% (inactive)
31 | COCC(=O)Nc1ccc2c(c1)C(=O)N(C)[C@@H]1CC[C@H](CC(=O)NCCc3ccccc3)O[C@@H]1CO2 | -0.476% (inactive)
32 | COc1ccc(CN(C)C[C@H]2OCCCC[C@H](C)Oc3ccc(NC(=O)NC4CCCCC4)cc3C(=O)N([C@@H](C)CO)C[C@@H]2C)cc1 | 0.374% (inactive)
33 | O=C(CC(=O)c1cccnc1)c1ccccc1 | 0.622% (inactive)
34 | CC(C)NC(=O)N1C[C@@H]2[C@H](c3ccccc31)[C@@H](CO)N2Cc1ccc(Cl)cc1 | -0.718% (inactive)
35 | COc1ccc(C#Cc2ccc([C@H]3[C@H]4CN(C(=O)c5ccncc5)CC(=O)N4[C@H]3CO)cc2)cc1 | -0.009% (inactive)
36 | COc1ccccc1-c1cnc2c(c1)C(=O)N([C@H](C)CO)C[C@H](C)[C@H](CN(C)C(=O)CN(C)C)O2 | 0.748% (inactive)
37 | CNC[C@H]1Oc2ncc(-c3ccccc3C)cc2C(=O)N([C@@H](C)CO)C[C@@H]1C | 0.537% (inactive)
38 | O=C(C[C@@H]1C[C@@H]2c3cc(NC(=O)c4ccc5c(c4)OCO5)ccc3O[C@@H]2[C@@H](CO)O1)NCc1ccc(Cl)cc1 | 1.53% (inactive)
39 | CCC(=O)N(C)C[C@H]1Oc2cc(C#CC3CC3)ccc2S(=O)(=O)N([C@H](C)CO)C[C@H]1C | -0.263% (inactive)
40 | COCC(=O)Nc1ccc2c(c1)C(=O)N(C)[C@@H]1CC[C@@H](CC(=O)NCC(F)(F)F)O[C@H]1CO2 | 0.945% (inactive)
41 | C[C@H]1CN([C@@H](C)CO)S(=O)(=O)c2ccc(-c3ccccc3F)cc2O[C@H]1CN(C)C(=O)C1CC1 | -0.346% (inactive)
42 | O=c1c([N+](=O)[O-])cccn1Cc1ccc(F)cc1Cl | 38.4% (active)
43 | O=C(COC(=O)c1cccc(Cl)c1)Nc1ccc2[nH]c(=O)[nH]c2c1 | -0.403% (inactive)
44 | S=C(NCc1ccco1)Nc1ccc2c(c1)OCCO2 | -0.084% (inactive)
45 | COc1ccc(C(=O)OCC(=O)Nc2ccc3[nH]c(=O)[nH]c3c2)c(OC)c1OC | 11.5% (active)
46 | CO[C@@H]1CN(C)C(=O)c2cc(NC(=O)C3CC3)ccc2OC[C@H](C)N(C(=O)c2ccccc2F)C[C@H]1C | 0.856% (inactive)

Row | Structure (SMILES) | inhibition
47 | O=C(C[C@@H]1CC[C@@H]2[C@H](COC[C@H](O)CN2CC2CCOCC2)O1)NCC1CCCCC1 | 0.565% (inactive)
48 | Cc1noc(C)c1NC(=O)N[C@@H]1CC[C@H](CC(=O)Nc2ccccc2)O[C@H]1CO | 2.14% (inactive)
49 | CCOC(=O)c1ccc(NC(=S)N2CCCC2)cc1 | 1.01% (inactive)
50 | O=C(OCC(=O)N1CCOCC1)c1ccc(N2CCOCC2)c([N+](=O)[O-])c1 | 0.627% (inactive)
51 | COCc1cn(CC[C@H]2CC[C@H](NC(=O)Nc3ccc4c(c3)OCO4)[C@@H](CO)O2)nn1 | 0.036% (inactive)
52 | CN(c1ccc(O)cc1)c1nc(-c2cccnc2)cs1 | 14.9% (active)
53 | O=C(c1ccc(N2CCOCC2)c([N+](=O)[O-])c1)N1CCN(c2ccccc2F)CC1 | 10.3% (active)
54 | CNC[C@H]1Oc2cc(C#CC(C)(C)O)ccc2S(=O)(=O)N([C@@H](C)CO)C[C@@H]1C | -0.494% (inactive)
55 | CNC(=O)C[C@H]1CC[C@H]2[C@H](COc3ccc(NC(=O)c4cccc(F)c4)cc3C(=O)N2C)O1 | -0.293% (inactive) and -0.193% (inactive)
56 | Cc1noc(C)c1NC(=O)N(C)C[C@@H]1OCCCC[C@H](C)Oc2ccc(NC(=O)NC3CCCCC3)cc2C(=O)N([C@H](C)CO)C[C@H]1C | 1.84% (inactive)
57 | CCC(CC)C(=O)N1CC(=O)Nc2ccc(Br)cc2C1c1ccccc1 (centres undefined) | 3.15% (inactive)
58 | COc1ccc(NC(=O)N(C)C[C@H]2Oc3cc(-c4ccncc4)ccc3S(=O)(=O)N([C@@H](C)CO)C[C@H]2C)cc1 | 0.138% (inactive)
59 | Cc1noc(C)c1S(=O)(=O)Nc1ccc2c(c1)CC(=O)N([C@@H](C)CO)C[C@@H](C)[C@H](CN(C)S(=O)(=O)c1cccs1)O2 | 1.18% (inactive)
60 | C[C@H]1CN([C@@H](C)CO)C(=O)c2cc(NS(=O)(=O)c3ccccc3)ccc2O[C@@H]1CN(C)C(=O)NC1CCCCC1 | 3.22% (inactive)
61 | CO[C@@H]1CC[C@H]2CCN(C)C(=O)[C@@H](C)CN(C)C(=O)c3cccc(C#N)c3OC[C@@H]1O2 | 0.637% (inactive)
62 | C[C@@H]1CN([C@H](C)CO)C(=O)c2cc(NC(=O)NC3CCCCC3)ccc2O[C@@H](C)CCCCO[C@H]1CN(C)C(=O)Nc1ccccc1 | 0.722% (inactive)
63 | C[C@H]1CN([C@@H](C)CO)C(=O)Cc2cc(N(C)C)ccc2O[C@@H]1CN(C)S(=O)(=O)c1ccc(F)cc1 | -6.02% (inactive)
64 | Cc1nnc(Sc2nc3c(c(=O)[nH]c(=O)n3C)n2Cc2ccccc2)s1 | -0.878% (inactive)
65 | O=C(NNC(=O)c1csc(-c2cccnc2)n1)Nc1ccc(Cl)cc1 | 0.087% (inactive)
66 | Cc1ccc(-c2ccc(C3[C@H]4CNC[C@@H]3N4S(=O)(=O)c3ccccc3C)cc2)cc1 (some centres undefined) | -0.326% (inactive) and -0.213% (inactive)
67 | CO[C@@H]1CN(C)C(=O)c2cc(NC(=O)c3ccc4c(c3)OCO4)ccc2OC[C@H](C)N(CCC(F)(F)F)C[C@H]1C | 1.3% (inactive)
68 | O=c1[nH]c(CN2CCOCC2)nc2scc(-c3ccccc3)c12 | 2.63% (inactive)
69 | CN1C(=O)c2cc(NC(=O)c3cccc(F)c3)ccc2OC[C@@H]2O[C@@H](CC(=O)NCC3CCCCC3)CC[C@H]21 | 27.1% (active) and 19.3% (active)
